Laboratory results taken from the supplement of paper PMC6658780.
Where a name gives a salt, the structure may show the parent alone. ± gives the standard deviation of the averaged measurements.

tested on: Klebsiella pneumoniae KPC-119; assay: percent growth inhibition of drug + antibiotic vs DMSO control; higher = more growth inhibition; conditions: antibiotic (0.125x MIC): gentamicin; 7 µM

SMILES | percent growth inhibition [%]
CC(=O)OC[C@H]1O[C@@H]([S-])[C@H](OC(C)=O)[C@@H](OC(C)=O)[C@@H]1OC(C)=O.CCP(CC)CC.[Au+] [Auranofin] | 33.2 ± 9.4
CO[C@H]1/C=C/O[C@@]2(C)Oc3c(C)c(O)c4c(O)c(c(/C=N/N5CCN(C6CCCC6)CC5)c(O)c4c3C2=O)NC(=O)/C(C)=C\C=C\[C@H](C)[C@H](O)[C@@H](C)[C@@H](O)[C@@H](C)[C@H](OC(C)=O)[C@@H]1C [Rifapentine] | 4.75 ± 13
CO[C@H]1/C=C/O[C@@]2(C)Oc3c(C)c(O)c4c(c3C2=O)C2=NC3(CCN(CC(C)C)CC3)NC2=C(NC(=O)/C(C)=C\C=C\[C@H](C)[C@H](O)[C@@H](C)[C@@H](O)[C@@H](C)[C@H](OC(C)=O)[C@@H]1C)C4=O [Rifabutin] | 41.8 ± 7
NC[C@@H]1O[C@H](O[C@H]2[C@@H](O)[C@H](O[C@@H]3[C@@H](O)[C@H](N)C[C@H](N)[C@H]3O[C@H]3O[C@H](CO)[C@@H](O)[C@H](O)[C@H]3N)O[C@@H]2CO)[C@H](N)[C@@H](O)[C@@H]1O [Paromomycin sulfate] | 8.59 ± 1.5
CCn1cc(C(=O)O)c(=O)c2cc(F)c(N3CCN(C)CC3)cc21 [Pefloxacine] | 11.4 ± 19
CN[C@@H]1[C@@H](O[C@H]2O[C@H](CO)[C@@H](N)[C@H](O)[C@H]2O)OC2C[C@@H](N)[C@@H](O[C@H]3[C@H](O)[C@@H](O)[C@H](N)C[C@@H]3N)OC2[C@@H]1O (stereo not given in full) [Apramycin] | 27.9 ± 0.46
O=C1OCCN1/N=C/c1ccc([N+](=O)[O-])o1 [Furazolidone] | 17.8 ± 1.7
O=C(O)c1cn(-c2ccc(F)cc2)c2cc(N3CCNCC3)c(F)cc2c1=O [Sarafloxacin] | 99.81 ± 0.1
CN(C)c1ccc(O)c2c1C[C@H]1C[C@H]3[C@H](N(C)C)C(O)=C(C(N)=O)C(=O)[C@@]3(O)C(O)=C1C2=O [Minocycline hydrochloride] | 6.41 ± 2.8

same assay, conditions: antibiotic (0.125x MIC): gentamicin; 20 µM

SMILES | percent growth inhibition [%]
CC(=O)OC[C@H]1O[C@@H]([S-])[C@H](OC(C)=O)[C@@H](OC(C)=O)[C@@H]1OC(C)=O.CCP(CC)CC.[Au+] [Auranofin] | 99.78 ± 0.2
CO[C@H]1/C=C/O[C@@]2(C)Oc3c(C)c(O)c4c(c3C2=O)C2=NC3(CCN(CC(C)C)CC3)NC2=C(NC(=O)/C(C)=C\C=C\[C@H](C)[C@H](O)[C@@H](C)[C@@H](O)[C@@H](C)[C@H](OC(C)=O)[C@@H]1C)C4=O [Rifabutin] | 99.4 ± 0.45
CN[C@@H]1[C@@H](O[C@H]2O[C@H](CO)[C@@H](N)[C@H](O)[C@H]2O)OC2C[C@@H](N)[C@@H](O[C@H]3[C@H](O)[C@@H](O)[C@H](N)C[C@@H]3N)OC2[C@@H]1O (stereo not given in full) [Apramycin] | 99.968 ± 0.004
O=C1OCCN1/N=C/c1ccc([N+](=O)[O-])o1 [Furazolidone] | 99.78 ± 0.13
O=C(O)c1cn(-c2ccc(F)cc2)c2cc(N3CCNCC3)c(F)cc2c1=O [Sarafloxacin] | 99.82 ± 0.22
CN(C)c1ccc(O)c2c1C[C@H]1C[C@H]3[C@H](N(C)C)C(O)=C(C(N)=O)C(=O)[C@@]3(O)C(O)=C1C2=O [Minocycline hydrochloride] | 95.3 ± 1.8
